Reference: PubChem BioAssay (Tox21)
Results filed as inconclusive are left out. The source made the active and inactive calls. Unless noted, calls come from the whole dose curve; as a rule, active = well fitted curve in the direction sought with a large enough effect in the repeat runs; inconclusive = weak or mixed curves; inactive = no such curve, though single readings can be large; an effect the other way counts as inactive or inconclusive.

What was measured:
[1] = target: Retinoic acid receptor RXR-alpha (Homo sapiens) (UniProt P19793); experiment: qHTS assay to identify small molecule agonists of the RXR signaling pathway (AID 1159527; calls by dose curve; note: nearly all actives have a fitted effect of over 35% in size; note: potency is the fitted concentration of half-maximal effect)
Sequence of Retinoic acid receptor RXR-alpha (Homo sapiens) (P19793 whole entry, looked up): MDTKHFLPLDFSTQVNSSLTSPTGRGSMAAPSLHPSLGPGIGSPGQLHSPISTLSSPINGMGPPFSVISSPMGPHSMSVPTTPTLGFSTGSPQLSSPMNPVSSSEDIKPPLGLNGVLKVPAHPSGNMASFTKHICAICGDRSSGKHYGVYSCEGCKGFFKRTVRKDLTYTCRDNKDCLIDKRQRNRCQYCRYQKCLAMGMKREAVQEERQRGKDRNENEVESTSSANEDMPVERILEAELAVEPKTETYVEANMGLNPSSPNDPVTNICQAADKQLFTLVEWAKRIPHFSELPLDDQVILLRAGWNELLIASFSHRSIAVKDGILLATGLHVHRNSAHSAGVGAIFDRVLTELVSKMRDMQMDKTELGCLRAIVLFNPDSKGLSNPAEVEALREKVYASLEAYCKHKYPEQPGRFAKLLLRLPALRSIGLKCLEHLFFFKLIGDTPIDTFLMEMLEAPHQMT
Summary of the method: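 Agonist mode; 9-cis retinoic acid positive control. HEK 293T UAS-bla reporter cells, 2% charcoal-stripped FBS, 16 hr compound exposure at 37 C/5% CO2. LiveBLAzer B/G FRET substrate 2 hr RT; ex 405, em 460/530 nm.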

[2] = qHTS assay to identify small molecule agonists of the RXR signaling pathway - cell viability counter screen (AID 1159529); note: series mostly up to about 77 µM; nearly all actives have a fitted effect of over 50% in size
Summary of the method: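 Luminescence from CellTiter-Glo (30 min, RT) measured viability in the same wells as the beta-lactamase reporter readout. Cells: GeneBLAzer RXR-alpha HEK 293T, 2% charcoal-stripped FBS. Compound exposure 16 hr, 37 C.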

[3] = qHTS assay to identify small molecule antagonists of the retinoid acid receptor (RAR) signaling pathway - cell viability counter screen (AID 1159551); note: nearly all actives have a fitted effect of over 35% in size
Summary of the method: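 C3RL4 cells were seeded overnight at 37 C, then treated with compounds plus 1 uM (final) retinol for 6 h at 37 C. Viability was read as ATP by CellTiter-Glo luminescence after 30 min at room temperature.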

[4] = qHTS assay to identify small molecule antagonists of the retinoic acid receptor (RAR) signaling pathway (AID 1159552; note: nearly all actives have a fitted effect of over 50% in size; note: potency is the fitted concentration of half-maximal effect)
Summary of the method: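 Luminescence from a RARE luciferase reporter in C3RL4 cells served as read-out. Cells received compounds together with 1 uM final retinol and incubated 6 hr at 37 C before detection reagent was added for 30 min at room temperature.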

[5] = qHTS assay to identify small molecule agonists of the retinoic acid receptor (RAR) signaling pathway (AID 1159553); note: potency is the fitted concentration of half-maximal effect
Summary of the method: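 C3RL4 cells carrying a RARE luciferase reporter were plated overnight at 37 C, then exposed to compounds in DMSO for 6 hr at 37 C and 5% CO2. Luminescence was read 30 min after luciferase reagent addition at room temperature.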

[6] = qHTS assay to identify small molecule antagonists of the estrogen related receptor (ERR) signaling pathway from Tox21 library - cell viability counter screen (AID 1224834); note: nearly all actives have a fitted effect of over 30% in size
Summary of the method: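 ERR reporter cells were plated 6 h before compound addition, then exposed to test compounds in DMSO for 17.5 h at 37 C. Viability was read as CellTiter-Fluor fluorescence after a 30-minute incubation at 37 C.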

[7] = target: Luciferin 4-monooxygenase (Photinus pyralis) (UniProt P08659); experiment: qHTS assay to identify small molecule inhibitors of firefly luciferase (AID 1224835); note: series mostly up to about 120 µM; nearly all actives have a fitted effect of over 25% in size
Sequence of Luciferin 4-monooxygenase (Photinus pyralis) (P08659 whole entry, looked up): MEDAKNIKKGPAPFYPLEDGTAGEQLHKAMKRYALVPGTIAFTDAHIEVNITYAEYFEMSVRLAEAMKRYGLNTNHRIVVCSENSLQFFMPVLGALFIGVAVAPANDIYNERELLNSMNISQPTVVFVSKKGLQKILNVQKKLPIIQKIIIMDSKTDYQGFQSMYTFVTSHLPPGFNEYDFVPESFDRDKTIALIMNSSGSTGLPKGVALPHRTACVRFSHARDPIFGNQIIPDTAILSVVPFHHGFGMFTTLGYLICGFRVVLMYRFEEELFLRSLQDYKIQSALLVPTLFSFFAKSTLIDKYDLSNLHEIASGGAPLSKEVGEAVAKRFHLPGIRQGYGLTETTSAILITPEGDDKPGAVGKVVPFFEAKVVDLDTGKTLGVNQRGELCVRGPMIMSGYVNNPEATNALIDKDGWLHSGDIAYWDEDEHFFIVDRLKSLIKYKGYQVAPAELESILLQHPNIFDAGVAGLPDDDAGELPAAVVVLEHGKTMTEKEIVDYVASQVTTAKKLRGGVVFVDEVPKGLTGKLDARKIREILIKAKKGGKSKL
Summary of the method: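 Quantitative HTS format; KM concentrations of both substrates. Purified P. pyralis FLuc activity quantified from luminescence images.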

[8] = qHTS assay to identify small molecule agonists of the constitutive androstane receptor (CAR) signaling pathway - cell viability counter screen (AID 1224836); note: series mostly up to about 92 µM; nearly all actives have a fitted effect of over 45% in size
Summary of the method: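 Viability read-out: CellTiter-Fluor fluorescence after 23 h compound exposure at 37 C/5% CO2 in double-stable HepG2-CYP2B6-hCAR cells, with PK11195 present at 0.75 uM final; compounds tested in 15-point titration.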

[9] = qHTS assay to identify small molecule antagonists of the constitutive androstane receptor (CAR) signaling pathway - cell viability counter screen (AID 1224837); note: series mostly up to about 92 µM; nearly all actives have a fitted effect of over 45% in size
Summary of the method: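 HepG2 cells stably expressing hCAR and a CYP2B6-2.2kb reporter were plated and pre-incubated 4 hr at 37 C/5% CO2, then given compounds at 15 concentrations plus 50 nM CITCO (final). After 23 hr, viability was read by CellTiter-Fluor fluorescence.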

[10] = target: Nuclear receptor subfamily 1 group I member 3 (Homo sapiens) (UniProt Q14994); experiment: qHTS assay to identify small molecule antagonists of the constitutive androstane receptor (CAR) signaling pathway (AID 1224838); note: nearly all actives have a fitted effect of over 40% in size
Sequence of Nuclear receptor subfamily 1 group I member 3 (Homo sapiens) (Q14994 whole entry, looked up): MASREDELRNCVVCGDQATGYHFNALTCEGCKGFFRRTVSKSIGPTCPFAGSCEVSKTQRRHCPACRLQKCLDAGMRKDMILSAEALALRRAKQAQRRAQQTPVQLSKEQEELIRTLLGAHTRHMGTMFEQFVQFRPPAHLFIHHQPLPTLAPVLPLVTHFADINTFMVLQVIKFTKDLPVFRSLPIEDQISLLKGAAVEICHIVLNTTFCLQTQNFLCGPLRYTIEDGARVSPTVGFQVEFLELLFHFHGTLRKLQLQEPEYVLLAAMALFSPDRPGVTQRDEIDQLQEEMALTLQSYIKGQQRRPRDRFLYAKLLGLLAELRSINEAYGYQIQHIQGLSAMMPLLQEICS
Summary of the method: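 HepG2 cells stably co-transfected with hCAR and a CYP2B6-2.2kb luciferase reporter were seeded 4 h before compound addition at 15 concentrations. Cells were stimulated with 50 nM CITCO (final) for 24 h at 37 C; luciferase luminescence was then read.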

[11] = qHTS assay to identify small molecule antagonists of the estrogen related receptor signaling pathway with the pleiotropic PPARgamma coactivator (PGC) from Tox21 10K library - cell viability counter screen (AID 1224840; active = well fitted cell-killing curve with a large enough effect in the repeat runs, not every such curve was filed as active; note: nearly all actives have a fitted effect of over 40% in size)
Summary of the method: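 PGC/ERR cells were seeded at 2,000 cells/well and left 6 hours at 37 C/5% CO2 before pin-tool addition of compounds in DMSO. After 17.5 hours at 37 C, CellTiter-Fluor was added and fluorescence read 30 minutes later.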

[12] = qHTS assay to identify small molecule antagonists of the estrogen related receptor signaling pathway with the pleiotropic PPARgamma coactivator (PGC) from Tox21 10K library (AID 1224841; call rule not given here; note: series mostly up to about 92 µM; actives are mostly falling curves and most rising ones were filed inactive; nearly all actives have a fitted effect of over 50% in size)
Summary of the method: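 PGC/ERR reporter cells were seeded at 2,000 cells/well and held 6 hours at 37 C/5% CO2 before pin-tool addition of compounds in DMSO. After 18 hours at 37 C, One-Glo was added and luminescence read after 30 minutes at room temperature.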

[13] = qHTS assay to identify small molecule agonists of the estrogen related receptor signaling pathway with the pleiotropic PPARgamma coactivator (PGC) from Tox21 10K library (AID 1224842); note: nearly all actives have a fitted effect of over 15% in size; note: potency is the fitted concentration of half-maximal effect
Summary of the method: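 PGC/ERR reporter cells (NTP line) were seeded 2,000 per well, rested 6 h at 37 C/5% CO2, then pin-dosed with compounds in DMSO for 18 h at 37 C; luciferase read by One-Glo luminescence after 30 min at room temperature.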

[14] = target: Nuclear receptor subfamily 1 group I member 3 (Homo sapiens) (UniProt Q14994); experiment: qHTS assay to identify small molecule agonists of the constitutive androstane receptor (CAR) signaling pathway (AID 1224839); note: nearly all actives have a fitted effect of over 15% in size; note: potency is the fitted concentration of half-maximal effect
Summary of the method: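 Luminescence read-out (ONE-Glo, 30 min, room temperature) from double-stable HepG2-CYP2B6-hCAR cells exposed 24 h to 15-point compound series in presence of 0.75 uM PK11195 final.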

[15] = qHTS assay to identify small molecule antagonists of the estrogen related receptor (ERR) signaling pathway - cell viability counter screen (AID 1224818);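 note: series mostly up to about 46 µM; viability measured after 17.5 h of compound exposure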
Summary of the method: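 ERR reporter cells plated 6 h at 37 C/5% CO2, then compounds in DMSO pin-transferred and incubated 17.5 h at 37 C. Viability read as CellTiter-Fluor fluorescence after 30 min at 37 C.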

[16] = qHTS assay to identify small molecule antagonists of the estrogen related receptor (ERR) signaling pathway (AID 1224819;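 note: luminescence from an ERR-driven luciferase reporter measured with One-Glo reagent; series mostly up to about 46 µM; nearly all actives have a fitted effect of over 50% in size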)
Summary of the method: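 ERR reporter cells were plated at 2,000 cells/well and left 6 h at 37 C/5% CO2 before pin-tool transfer of compounds in DMSO. After 18 h at 37 C, One-Glo was added and luminescence was read 30 min later at room temperature.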

[17] = qHTS assay to identify small molecule agonists of the estrogen related receptor (ERR) signaling pathway (AID 1224820)
Summary of the method: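 Cells: ERR line from NTP, 2,000/well. Pre-incubation 6 h, 37 C/5% CO2. Compound (DMSO) pin transfer, 18 h 37 C. One-Glo, 30 min RT, luminescence.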

[18] = test system: estrogen-related receptor alpha (ERRalpha) with PGC-1alpha coactivator, human; experiment: qHTS assay to identify small molecule antagonists of the estrogen related receptor signaling pathway with the pleiotropic PPARgamma coactivator (PGC) (AID 1224821; calls by dose curve)
Summary of the method: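 Luminescent read-out (One-Glo, 30 min at room temperature) following 18 h treatment of PGC/ERR cells at 37 C with compounds delivered in DMSO. Cells had settled 6 h at 37 C/5% CO2 before dosing.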

[19] = qHTS assay to identify small molecule antagonists of the estrogen related receptor signaling pathway with the pleiotropic PPARgamma coactivator (PGC) cell viability counter screen (AID 1224822; note: series mostly up to about 46 µM)
Summary of the method: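 PGC/ERR cells were seeded at 2,000 cells/well, rested 6 h at 37 C/5% CO2, then given compounds in DMSO by pin tool and incubated 17.5 h at 37 C. Viability came from CellTiter-Fluor fluorescence after 30 min.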

[20] = qHTS assay to identify small molecule agonists of the estrogen related receptor signaling pathway with the pleiotropic PPARgamma coactivator (PGC) (AID 1224823)
Summary of the method: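 Steps: plate PGC/ERR cells at 2,000 cells/well; incubate 6 h, 37 C/5% CO2; pin-transfer compounds (DMSO); incubate 18 h, 37 C; add One-Glo; 30 min RT; read luminescence.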

Measured: Potency

C=C(C#N)CCC#N
not listed: [14] | [15] | [16] | [17] | [18] | [19] | [20]
inactive: all other assays above

Cn1cc[n+](C)c1 (tested in a mixture with another compound)
not listed: [12] | [13] | [15] | [16] | [17] | [18] | [19] | [20]
inactive: all other assays above

O=C(C(Cl)(Cl)Cl)C(Cl)(Cl)Cl
inactive: [1] | [2] | [3] | [4] | [5] | [6] | [7] | [8] | [9] | [11]

O=C(O)C(F)(F)C(F)(F)C(F)(F)C(F)(F)C(F)(F)C(F)(F)C(F)(F)C(F)(F)C(F)(F)C(F)(F)F
active: [1] 11.6 µM | [13] 57.9 µM
inactive: [2] | [3] | [4] | [5] | [6] | [8] | [9] | [10] | [11] | [12]

COC(=O)c1cncn1C(C)c1ccccc1 (centres undefined)
not listed: [12] | [13] | [15] | [16] | [17] | [18] | [19] | [20]
inactive: all other assays above

CCOC(=O)C(Cl)C(C)=O (centres undefined)
inactive: [1] | [2] | [3] | [4] | [5] | [6] | [7] | [8] | [9] | [11]

CC1C(=O)C[C@]2(C(C)C)C[C@H]12 (some centres undefined)
inactive: [1] | [2] | [3] | [4] | [5] | [6] | [7] | [8] | [9] | [11]

O=Cc1ccc(Cl)cc1Cl
inactive: [1] | [2] | [3] | [4] | [5] | [6] | [7] | [9] | [11] | [12] | [13]

COC(=O)C(Br)CBr (centres undefined)
inactive: [1] | [2] | [3] | [4] | [5] | [6] | [8] | [9] | [10] | [14] | [11]

C=COC(C)=O
inactive: [1] | [2] | [3] | [4] | [5] | [6] | [7] | [9] | [10] | [14] | [11]

CCCCN=C=O
not listed: [10] | [14] | [15] | [16] | [17] | [18] | [19] | [20]
inactive: all other assays above

ClCC(Br)CBr (centres undefined)
inactive: [1] | [2] | [3] | [4] | [5] | [6] | [8] | [9] | [11]

ClCc1cccc(Cl)c1
not listed: [10] | [14] | [15] | [16] | [17] | [18] | [19] | [20]
inactive: all other assays above

O=S(=O)(O)C(F)(F)C(F)(F)C(F)(F)C(F)(F)F
active: [1] 6.54 µM | [4] 18.3 µM | [14] 32.5 µM
not listed: [8] | [10] | [12] | [13]
inactive: all other assays above

C[C@H]1CNCCc2ccc(Cl)cc21
not listed: [14] | [15] | [16] | [17] | [18] | [19] | [20]
inactive: all other assays above

Nc1nc(=S)[nH][nH]1
not listed: [10] | [14] | [15] | [16] | [17] | [18] | [19] | [20]
inactive: all other assays above

C[N+](C)(C)CCCl
not listed: [10] | [14] | [15] | [16] | [17] | [18] | [19] | [20]
inactive: all other assays above

Cn1sc(Cl)cc1=O
not listed: [13] | [15] | [16] | [17] | [18] | [19] | [20]
inactive: all other assays above

C=CC(=O)OC
inactive: [1] | [2] | [3] | [4] | [5] | [6] | [8] | [9] | [10] | [14] | [11]

COc1cc(CC(C)N)cc2c1OCO2 (centres undefined)
not listed: [8] | [15] | [16] | [17] | [18] | [19] | [20]
inactive: all other assays above

N#Cc1ccc(Cl)cc1
not listed: [13] | [15] | [16] | [17] | [18] | [19] | [20]
inactive: all other assays above

NNC(=O)c1cccnc1
inactive: [1] | [2] | [3] | [4] | [6] | [7] | [8] | [9] | [10] | [11]
active: [5] 30.7 µM
